In PubChem BioAssay (NCI):
The panel holds about 83,000 compounds, 20% with a hit somewhere; the sample as a whole holds those more often.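 Note: values are percent growth. 100 is the growth of untreated cells, values between 100 and 0 indicate rising inhibition; between -100 and 0 indicates cell death.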 Active and inactive are the calls of the source. How the source made its calls: active means growth percent below 10; inactive means the rest.

Assays:
Assay in all cases: NCI-60 one-dose screen, 48 h (100 = growth as untreated, 0 = no growth, -100 = all killed)
[1] = system: NCI-H226 lung; settings: 10 µM unless noted
[2] = system: NCI-H322M lung; settings: 10 µM unless noted
[3] = system: HOP-62 NSCLC; settings: 10 µM unless noted
[4] = system: NCI-H460 lung; settings: 10 µM unless noted
[5] = system: HOP-92 NSCLC; settings: 10 µM
[6] = system: A549/ATCC NSCLC; settings: 10 µM unless noted
[7] = system: 786-0 renal; settings: 10 µM unless noted
[8] = system: COLO 205 colon; settings: 10 µM unless noted
[9] = system: DU-145 prostate; settings: 10 µM unless noted
[10] = system: K-562 leukemia; settings: 10 µM unless noted
[11] = system: MALME-3M melanoma; settings: 10 µM unless noted
[12] = system: MDA-MB-231 breast; settings: 10 µM unless noted
[13] = system: RXF 393 renal; settings: 10 µM unless noted
[14] = system: SF-268 CNS; settings: 10 µM unless noted
[15] = system: SF-295 CNS; settings: 10 µM unless noted
[16] = system: SF-539 CNS; settings: 10 µM unless noted
[17] = system: UACC-257 melanoma; settings: 10 µM unless noted
[18] = system: M14 melanoma; settings: 10 µM unless noted
[19] = system: NCI-H522 lung; settings: 10 µM unless noted

Measured: growth

C=C(C)[C@@H]1CC[C@]2(C(=O)NCCCCCN(CCC#N)CCC#N)CC[C@]3(C)[C@H](CC[C@@H]4[C@@]5(C)CCC(=O)C(C)(C)[C@@H]5CC[C@]43C)[C@@H]12
inactive: [1] 92.8% | [2] 116% | [3] 82.6% | [4] 87.5% | [5] 97% | [6] 90.9% | [7] 92% | [8] 111% | [9] 96.2% | [10] 96.9% | [11] 119% | [12] 107% | [13] 58.2% | [14] 81.5% | [15] 99.6% | [16] 101% | [17] 103% | [18] 97.6%

CC(C)(C)CC(C)(C)n1nnnc1C(Nc1nccs1)c1cc2cccc3ccc4cccc1c4c32 (configuration not stated)
inactive: [2] 93.9% | [3] 89% | [4] 103% | [19] 96.8% | [6] 107% | [7] 102% | [8] 114% | [9] 107% | [10] 111% | [11] 94% | [12] 97.2% | [13] 119% | [14] 94.8% | [15] 94.9% | [16] 92.7% | [17] 104% | [18] 111%
active: [1] 3.26%

COc1ccc(-c2nc(C(Cl)Cl)nc3cc(-c4ccccc4)nn23)cc1
inactive: [1] 63.2% | [7] 68.8% | [14] 14.2% | [16] 35.5%
active: [2] -33.8% | [3] -11.5% | [4] -75.9% | [5] -14.8% | [6] -42.9% | [8] -74.6% | [9] -26.7% | [10] 7.86% | [11] -44.9% | [12] 6.65% | [13] -82.1% | [15] 9.62% | [17] 4.58% | [18] -69%

CC(=O)Nc1cccc(Nc2nc(N[C@H](C)c3ccccc3)c3ccccc3n2)c1
active: [10] 5.94% | [13] -5.79%
inactive: [1] 82.6% | [2] 90.3% | [3] 72.6% | [4] 41.2% | [5] 22% | [6] 40.7% | [7] 54.9% | [8] 44.1% | [9] 65% | [11] 71.3% | [12] 57.8% | [14] 62.9% | [15] 42.3% | [16] 73.9% | [17] 58.6% | [18] 58.7%

O=C(CCC(=O)N1CCOCC1)OCCCCCCSc1ccc([N+](=O)[O-])c2nonc12
active: [1] -20.7% | [4] -13.6% | [5] -14.3% | [19] -61.2% | [7] -20.7% | [8] -56.7% | [9] -91.9% | [10] 6.53% | [11] -81.2% | [12] -39.8% | [13] -62% | [14] -9.47% | [15] -12.5% | [16] -88.4% | [17] -25.7%
inactive: [3] 38.1% | [6] 29.8%

CS(=O)(=O)c1ccc(-c2nn(-c3ccccc3)cc2/C=N/NC(=O)c2nc(N)n[nH]2)cc1
inactive: [1] 101% | [2] 104% | [4] 83% | [5] 103% | [6] 97.3% | [7] 96.8% | [8] 96.3% | [9] 90% | [10] 59.4% | [11] 90% | [12] 98.4% | [13] 117% | [14] 103% | [15] 103% | [16] 99.3% | [17] 98.3%

O=c1[nH]c2ccccc2cc1CSc1ccccc1Nc1nccc(-c2ccc(Cl)cc2)n1
inactive: [1] 94.1% | [2] 94.1% | [4] 97.5% | [5] 83.5% | [19] 97.4% | [6] 95.4% | [7] 101% | [8] 125% | [9] 102% | [10] 94.7% | [11] 86.1% | [12] 84.5% | [13] 93.5% | [14] 94.6% | [15] 95.5% | [16] 82.7% | [17] 104% | [18] 108%

NC(N)=Nc1ccc(Oc2cccc(NC(N)=Nc3ccc(I)cc3F)c2)cc1
inactive: [1] 88.2% | [2] 80.4% | [3] 76.4% | [4] 65.9% | [5] 39% | [19] 66.8% | [7] 86.4% | [8] 48.9% | [9] 97.6% | [10] 69.9% | [11] 83% | [12] 83.6% | [14] 36.4% | [15] 77.3% | [16] 62.6% | [17] 86.4%

COc1ccc(C(=O)Nc2ncc(Cc3ccccc3Cl)s2)cc1
active: [4] 2.79% | [19] -37.3% | [8] -48.3% | [10] 7.56% | [13] -2.13% | [15] 7.7% | [16] 2.11%
inactive: [1] 31.7% | [2] 54.3% | [3] 39.2% | [6] 24.3% | [7] 28.9% | [9] 18.2% | [11] 57.1% | [12] 24.9% | [14] 43.3% | [17] 67% | [18] 15.5%
